Measured values as given in PubChem BioAssay (EPA / NIEHS).
Inconclusive results are not listed. Activity calls are given as the source filed them. How the source made its calls, unless noted: active means hit-call score of the fitted dose curve at least 0.9, where 1 is the maximum; inactive means score below 0.9.

Experiments:
[1] = target: human RAR-related Orphan Receptor beta (RORb), RORB (gene 6096) (UniProt Q92753); assay: ATG_RORb_TRANS: Attagene TRANS-FACTORIAL HepG2 Assay for human RAR-related Orphan Receptor beta (RORb) (AID 2283010; active means hit-call score of the fitted dose curve at least 0.9, where 1 is the maximum)
human RAR-related Orphan Receptor beta (RORb), RORB (gene 6096), sequence (Q92753 whole entry, looked up, the tested form may be a part): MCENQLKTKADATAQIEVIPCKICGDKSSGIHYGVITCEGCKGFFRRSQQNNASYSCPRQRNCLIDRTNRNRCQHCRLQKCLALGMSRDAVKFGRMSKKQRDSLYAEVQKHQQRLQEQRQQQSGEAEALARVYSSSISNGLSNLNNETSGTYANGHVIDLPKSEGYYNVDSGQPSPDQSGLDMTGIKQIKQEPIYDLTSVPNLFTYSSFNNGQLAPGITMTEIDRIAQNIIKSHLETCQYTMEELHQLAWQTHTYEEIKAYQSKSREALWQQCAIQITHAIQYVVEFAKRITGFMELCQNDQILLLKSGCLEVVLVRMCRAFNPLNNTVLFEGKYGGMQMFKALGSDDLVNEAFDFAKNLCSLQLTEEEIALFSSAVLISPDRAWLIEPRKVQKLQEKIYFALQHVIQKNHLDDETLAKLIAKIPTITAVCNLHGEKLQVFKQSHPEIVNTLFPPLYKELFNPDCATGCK
In short: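 Read-out is reporter mRNA induction, quantified by RT-PCR with fluorescent capillary electrophoresis, 24 h post-dose in transiently transfected HepG2 expressing exogenous NR-Gal4 chimera. Activity fitted upward versus DMSO.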

[2] = target: human RAR-related Orphan Receptor gamma (RORg), RORC (gene 6097) (UniProt P51449); assay: ATG_RORg_TRANS: Attagene TRANS-FACTORIAL HepG2 Assay for human RAR-related Orphan Receptor gamma (RORg) (AID 2283011; active means hit-call score of the fitted dose curve at least 0.9, where 1 is the maximum;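 on AC50: potency for induction of reporter transcripts above DMSO so activators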)
human RAR-related Orphan Receptor gamma (RORg), RORC (gene 6097), sequence (P51449 whole entry, looked up, the tested form may be a part): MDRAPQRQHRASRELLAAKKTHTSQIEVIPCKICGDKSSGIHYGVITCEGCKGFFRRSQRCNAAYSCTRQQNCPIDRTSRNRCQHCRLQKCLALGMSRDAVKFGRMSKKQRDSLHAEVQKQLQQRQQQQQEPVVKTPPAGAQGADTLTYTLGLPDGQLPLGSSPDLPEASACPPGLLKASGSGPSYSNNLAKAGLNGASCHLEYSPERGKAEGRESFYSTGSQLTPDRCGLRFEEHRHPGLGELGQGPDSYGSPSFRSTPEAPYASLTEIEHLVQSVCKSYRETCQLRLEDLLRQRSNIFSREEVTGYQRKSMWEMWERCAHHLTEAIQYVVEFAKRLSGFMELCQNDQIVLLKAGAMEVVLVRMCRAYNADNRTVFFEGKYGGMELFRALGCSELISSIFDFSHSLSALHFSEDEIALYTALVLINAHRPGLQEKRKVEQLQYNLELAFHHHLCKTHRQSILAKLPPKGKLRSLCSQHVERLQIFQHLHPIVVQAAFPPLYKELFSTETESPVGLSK
In short: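 HepG2 cells transiently transfected with GAL4-UAS reporter units and chimeric RORg-Gal4 construct; after 24 h chemical exposure, reporter mRNA measured by RT-PCR with fluorescent capillary electrophoresis, gain of signal fitted against DMSO.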

[3] = target: Retinoic acid receptor RXR-alpha (Homo sapiens) (UniProt P19793); assay: ATG_RXRa_TRANS: Attagene TRANS-FACTORIAL HepG2 Assay for human Retinoid X Receptor alpha (RXRa) (AID 2283012; active means hit-call score of the fitted dose curve at least 0.9, where 1 is the maximum)
Retinoic acid receptor RXR-alpha (Homo sapiens), sequence (P19793 whole entry, looked up, the tested form may be a part): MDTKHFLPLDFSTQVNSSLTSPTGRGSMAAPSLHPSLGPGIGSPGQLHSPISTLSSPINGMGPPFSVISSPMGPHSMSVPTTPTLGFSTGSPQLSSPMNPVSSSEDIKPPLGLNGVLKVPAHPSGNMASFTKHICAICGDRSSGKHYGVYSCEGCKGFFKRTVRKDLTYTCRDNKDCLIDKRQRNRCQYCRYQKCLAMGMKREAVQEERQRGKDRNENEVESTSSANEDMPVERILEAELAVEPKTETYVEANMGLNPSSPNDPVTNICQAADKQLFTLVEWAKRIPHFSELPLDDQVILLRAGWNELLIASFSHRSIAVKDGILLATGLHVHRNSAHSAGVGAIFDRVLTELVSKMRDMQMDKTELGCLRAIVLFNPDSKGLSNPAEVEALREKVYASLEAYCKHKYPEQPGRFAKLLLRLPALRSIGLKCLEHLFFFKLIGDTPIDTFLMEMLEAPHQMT
In short: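 TRANS format reporting activity of exogenous RXRa-Gal4 chimera in transiently transfected HepG2, 24 h exposure. Reporter transcripts quantified by RT-PCR with capillary electrophoresis, with gain of signal scored relative to DMSO.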

[4] = target: human Retinoid X Receptor beta (RXRb), RXRB (gene 6257) (UniProt P28702); assay: ATG_RXRb_TRANS: Attagene TRANS-FACTORIAL HepG2 Assay for human Retinoid X Receptor beta (RXRb) (AID 2283013; active means hit-call score of the fitted dose curve at least 0.9, where 1 is the maximum)
human Retinoid X Receptor beta (RXRb), RXRB (gene 6257), sequence (P28702 whole entry, looked up, the tested form may be a part): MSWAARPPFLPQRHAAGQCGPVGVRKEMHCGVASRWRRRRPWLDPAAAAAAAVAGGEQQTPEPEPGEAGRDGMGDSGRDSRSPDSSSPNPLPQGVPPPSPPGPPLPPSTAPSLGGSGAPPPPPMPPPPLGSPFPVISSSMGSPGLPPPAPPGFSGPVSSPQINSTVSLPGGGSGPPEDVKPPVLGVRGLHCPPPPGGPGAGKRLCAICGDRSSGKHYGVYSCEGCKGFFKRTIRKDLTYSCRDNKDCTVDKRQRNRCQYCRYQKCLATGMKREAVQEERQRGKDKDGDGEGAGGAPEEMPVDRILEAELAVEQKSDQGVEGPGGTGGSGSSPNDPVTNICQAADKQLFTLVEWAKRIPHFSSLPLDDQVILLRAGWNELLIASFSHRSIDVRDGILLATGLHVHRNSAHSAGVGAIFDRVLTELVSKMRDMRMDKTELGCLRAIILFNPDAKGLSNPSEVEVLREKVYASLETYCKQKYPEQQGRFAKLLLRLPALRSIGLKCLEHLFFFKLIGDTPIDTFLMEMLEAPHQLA
In short: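 Readout is reporter transcript induction after 24 h dosing. It is measured by RT-PCR of total RNA followed by fluorescent capillary electrophoresis. HepG2 liver cells carry transfected multiple reporter units driven by an exogenous RXRb-Gal4 fusion; activity is relative to DMSO.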

[5] = read-out: E-selectin (Homo sapiens) (UniProt P16581); assay: BSK_3C_Eselectin: BioMAP Diversity Plus: 3C Assay for Eselectin Biomarker Activity (AID 2283015); details: primary human endothelial cells (HUVEC); actives raise or lower the signal
In short: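 Primary human umbilical vein endothelial cells (3C system), read 24 h after compound addition; E-selectin measured by ELISA. Bidirectional curve fitting against DMSO baseline; cytotoxicity by parallel SRB total-protein staining.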

[6] = read-out: Interleukin-1 alpha (IL1a), IL1A (gene 3552); assay: BSK_BE3C_IL1a: BioMAP Diversity Plus: BE3C Assay for Interleukin-1 alpha (IL1a) Biomarker Activity (AID 2283016); details: primary human bronchial epithelial cells; actives raise or lower the signal
In short: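 IL-1a measured by ELISA after 24 h treatment of human primary bronchial epithelial cells, with gain or loss of signal fitted versus DMSO. Parallel cultures stained with SRB gauge overt cytotoxicity.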

[7] = read-out: Monocyte Chemoattractant Protein-1 (MCP1), CCL2 (gene 6347); assay: BSK_3C_MCP1: BioMAP Diversity Plus: 3C Assay for Monocyte Chemoattractant Protein-1 (MCP1) Biomarker Activity (AID 2283017); details: primary human endothelial cells (HUVEC); actives raise or lower the signal
In short: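 Human umbilical vein endothelial cells (3C system) exposed to chemicals for 24 h; MCP-1 quantified by ELISA against the DMSO baseline with bidirectional fitting, and parallel SRB staining used to assess cytotoxicity.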

[8] = read-out: Monocyte Chemoattractant Protein-1 (MCP1), CCL2 (gene 6347); assay: BSK_4H_MCP1: BioMAP Diversity Plus: 4H Assay for Monocyte Chemoattractant Protein-1 (MCP1) Biomarker Activity (AID 2283018); details: primary human endothelial cells (HUVEC); actives raise or lower the signal
In short: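 ELISA of MCP-1 (CCL2) 24 h after chemical dosing of HUVEC in the BioMAP 4H system. Gain or loss versus DMSO fitted; parallel SRB staining (560 nm) tracked overt cytotoxicity.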

[9] = read-out: Human Leukocyte Antigen - DR isotype (HLADR), HLA-DRA (gene 3122); assay: BSK_3C_HLADR: BioMAP Diversity Plus: 3C Assay for Human Leukocyte Antigen - DR isotype (HLADR) Biomarker Activity (AID 2283019); details: primary human endothelial cells (HUVEC); actives raise or lower the signal
In short: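 HUVEC monoculture, HLA-DR measured by ELISA 24 h after chemical dosing. Fitted bidirectionally against DMSO baseline; parallel SRB staining assessed cytotoxicity, with 3C proliferation read by SRB at 48 h.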

[10] = read-out: Interleukin-8 (IL8), CXCL8 (gene 3576); assay: BSK_3C_IL8: BioMAP Diversity Plus: 3C Assay for Interleukin-8 (IL8) Biomarker Activity (AID 2283020); details: primary human endothelial cells (HUVEC); actives raise or lower the signal
In short: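 IL-8 was measured by ELISA in HUVEC cultures 24 h after chemical dosing, with gain or loss of signal fitted relative to DMSO. Parallel SRB total-protein staining tracked overt cytotoxicity.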

[11] = read-out: Monokine induced gamma interferon (MIG), CXCL9 (gene 4283); assay: BSK_3C_MIG: BioMAP Diversity Plus: 3C Assay for Monokine induced gamma interferon (MIG) Biomarker Activity (AID 2283021); details: primary human endothelial cells (HUVEC); actives raise or lower the signal;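 on AC50: MIG protein level measured by immunoassay in the treated endothelial cultures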
In short: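 ELISA measurement of MIG in human umbilical vein endothelial cells 24 h after treatment. Cytotoxicity tracked by SRB staining in parallel cultures; gain or loss of signal fitted relative to DMSO.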

[12] = BSK_3C_SRB: Viability Assessment in the BioMAP Diversity Plus: 3C Assay (AID 2283023); details: primary human endothelial cells (HUVEC);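 further: fitted both ways against DMSO so a hit may be signal rise or drop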
In short: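 Human umbilical vein endothelial cells in the 3C system, treated 24 h. Total protein measured by 0.1% sulforhodamine B staining after 10% TCA fixation, read at 560 nm; bidirectional fit versus DMSO.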

[13] = read-out: Matrix Metallopeptidase 1 (MMP1), MMP1 (gene 4312); assay: BSK_BE3C_MMP1: BioMAP Diversity Plus: BE3C Assay for Matrix Metallopeptidase 1 (MMP1) Biomarker Activity (AID 2283024); details: primary human bronchial epithelial cells; actives raise or lower the signal
In short: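 ELISA measurement of MMP-1 after 24 h compound exposure of primary human bronchial epithelial cells. Changes in either direction fitted relative to DMSO; parallel SRB staining checked overt cytotoxicity.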

[14] = BSK_3C_Vis: BioMAP Diversity Plus: 3C Assay for Morphology Visualization (AID 2283025); details: primary human endothelial cells (HUVEC);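 further: fitted both ways so gain or loss versus DMSO counts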;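 on AC50: light microscopy image of cell morphology used as background control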
In short: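 Light-microscopy visualization of HUVEC cultures at 24 h post-treatment, with DMSO as baseline for bidirectional fitting.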

[15] = read-out: Pselectin, SELP (gene 6403); assay: BSK_4H_Pselectin: BioMAP Diversity Plus: 4H Assay for Pselectin Biomarker Activity (AID 2283026); details: primary human endothelial cells (HUVEC); actives raise or lower the signal
In short: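 ELISA of surface P-selectin on HUVEC, 24 h after dosing, with parallel SRB staining (0.1% after 10% TCA fixation, 560 nm) for overt cytotoxicity. Activity fitted in both directions relative to DMSO.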

[16] = BSK_4H_SRB: Viability Assessment in the BioMAP Diversity Plus: 4H Assay (AID 2283027); details: primary human endothelial cells (HUVEC);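 further: cells exposed to compound for 24 h before staining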;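 on AC50: curves fitted both ways versus DMSO so AC50 may be loss or gain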
In short: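 Cytotoxicity read-out in primary human endothelial cells: after 24 h compound exposure, cells were TCA-fixed (10%), stained with 0.1% SRB and absorbance taken at 560 nm. Values fitted in both directions relative to DMSO.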

[17] = BSK_BE3C_SRB: Viability Assessment in the BioMAP Diversity Plus: BE3C Assay (AID 2283028); details: primary human bronchial epithelial cells
In short: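 Human bronchial epithelial primary cells in confluent culture, 24 h after chemical dosing; total protein by 0.1% SRB staining after 10% TCA fixation, read at 560 nm. Bidirectional fitting versus DMSO baseline.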

[18] = target: human Vitamin D Receptor (VDR), VDR (gene 7421) (UniProt P11473); assay: ATG_VDR_TRANS: Attagene TRANS-FACTORIAL HepG2 Assay for human Vitamin D Receptor (VDR) (AID 2283022; active means hit-call score of the fitted dose curve at least 0.9, where 1 is the maximum)
human Vitamin D Receptor (VDR), VDR (gene 7421), sequence (P11473 whole entry, looked up, the tested form may be a part): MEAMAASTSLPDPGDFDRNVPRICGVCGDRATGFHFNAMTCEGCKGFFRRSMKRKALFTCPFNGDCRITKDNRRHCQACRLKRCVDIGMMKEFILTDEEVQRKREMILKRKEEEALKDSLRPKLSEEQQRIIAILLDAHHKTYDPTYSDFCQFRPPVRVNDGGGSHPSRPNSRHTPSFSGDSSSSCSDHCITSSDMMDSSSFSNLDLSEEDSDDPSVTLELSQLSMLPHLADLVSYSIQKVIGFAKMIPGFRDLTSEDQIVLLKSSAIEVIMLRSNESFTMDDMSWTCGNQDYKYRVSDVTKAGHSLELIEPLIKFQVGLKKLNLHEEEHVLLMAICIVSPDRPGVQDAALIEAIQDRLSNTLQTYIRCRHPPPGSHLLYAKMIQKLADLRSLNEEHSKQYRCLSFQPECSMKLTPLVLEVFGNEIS
In short: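 HepG2 cells were transiently transfected with GAL4-UAS reporter units and a chimeric VDR-Gal4 construct, then dosed for 24 hours. Reporter mRNA was quantified by RT-PCR, fluorescent labeling, HpaI digestion and capillary electrophoresis; gain of signal analysed vs DMSO.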

[19] = target: human Thyroid Receptor alpha (THRa1), THRA (gene 7067) (UniProt P10827); assay: ATG_THRa1_TRANS: Attagene TRANS-FACTORIAL HepG2 Assay for human Thyroid Receptor alpha (THRa1) (AID 2283014; active means hit-call score of the fitted dose curve at least 0.9, where 1 is the maximum)
human Thyroid Receptor alpha (THRa1), THRA (gene 7067), sequence (P10827 whole entry, looked up, the tested form may be a part): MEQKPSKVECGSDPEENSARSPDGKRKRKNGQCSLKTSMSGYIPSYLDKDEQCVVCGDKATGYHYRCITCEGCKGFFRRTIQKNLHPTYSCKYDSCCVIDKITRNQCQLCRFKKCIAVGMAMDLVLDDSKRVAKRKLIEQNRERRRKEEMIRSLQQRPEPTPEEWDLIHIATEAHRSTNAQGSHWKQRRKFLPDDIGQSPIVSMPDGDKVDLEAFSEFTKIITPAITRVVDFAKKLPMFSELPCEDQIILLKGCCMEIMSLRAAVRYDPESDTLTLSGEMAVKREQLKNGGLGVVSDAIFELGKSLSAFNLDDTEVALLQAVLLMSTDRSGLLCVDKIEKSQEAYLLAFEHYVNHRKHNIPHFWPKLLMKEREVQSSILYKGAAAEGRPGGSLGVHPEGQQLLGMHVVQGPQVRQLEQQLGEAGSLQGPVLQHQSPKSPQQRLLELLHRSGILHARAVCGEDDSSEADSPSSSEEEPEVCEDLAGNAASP
In short: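 HepG2 cells transiently transfected with chimeric NR-Gal4 and GAL4-UAS reporter units, dosed 24 h. Reporter mRNA quantified by RT-PCR, fluorescent labeling, HpaI digestion and capillary electrophoresis; gain-of-signal fit versus DMSO.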

[20] = read-out: Thrombomodulin, THBD (gene 7056); assay: BSK_3C_Thrombomodulin: BioMAP Diversity Plus: 3C Assay for Thrombomodulin Biomarker Activity (AID 2283029); details: primary human endothelial cells (HUVEC); actives raise or lower the signal
In short: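 ELISA measurement of thrombomodulin on HUVEC surface 24 h after chemical dosing; activity fitted in both directions relative to DMSO vehicle.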

Measured: AC50

E-selectin (Homo sapiens), sequence (P16581 whole entry, looked up): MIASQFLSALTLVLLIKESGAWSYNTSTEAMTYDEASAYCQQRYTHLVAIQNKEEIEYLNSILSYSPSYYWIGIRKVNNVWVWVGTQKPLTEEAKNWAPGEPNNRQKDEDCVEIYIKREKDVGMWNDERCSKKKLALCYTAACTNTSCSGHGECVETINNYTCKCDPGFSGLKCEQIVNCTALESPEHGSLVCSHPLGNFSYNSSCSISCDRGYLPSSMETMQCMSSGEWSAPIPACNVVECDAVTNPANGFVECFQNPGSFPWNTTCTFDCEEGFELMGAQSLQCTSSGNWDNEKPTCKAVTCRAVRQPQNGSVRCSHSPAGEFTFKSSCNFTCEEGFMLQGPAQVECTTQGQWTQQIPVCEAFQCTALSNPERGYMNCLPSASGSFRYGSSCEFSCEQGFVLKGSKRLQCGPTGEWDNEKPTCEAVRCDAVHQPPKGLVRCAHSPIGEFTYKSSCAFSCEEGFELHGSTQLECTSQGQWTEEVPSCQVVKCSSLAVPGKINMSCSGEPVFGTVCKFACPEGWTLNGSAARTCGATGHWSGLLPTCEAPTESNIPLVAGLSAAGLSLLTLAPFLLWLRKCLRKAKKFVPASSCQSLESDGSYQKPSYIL

CC=C(C)C(C)=O
active: [3] 100 µM | [4] 9.05 µM | [13] 0.419 µM
not listed: [18] | [19] | [20]
inactive: all other assays above

CCOC(=O)C1=NOC(c2ccccc2)(c2ccccc2)C1
active: [6] 0.129 µM | [10] 3.97 µM
not listed: [4] | [19] | [20]
inactive: all other assays above

Cn1cccc1
inactive: [1] | [2] | [3] | [4]

CC1(C)C(=O)N(CO)C(=O)N1CO
inactive: [1] | [2] | [3] | [19] | [18]

CCCCCCCCCCCC(C)=O
active: [4] 25.9 µM | [5] 33.7 µM | [6] 20 µM | [7] 31.3 µM | [8] 29.8 µM | [9] 32.5 µM | [10] 28.6 µM | [11] 35 µM | [12] 29.9 µM | [13] 0.016 µM | [14] 37.8 µM | [15] 28.1 µM | [16] 33.9 µM
inactive: [1] | [2] | [3] | [18] | [17]

C=CC(=O)OCC(C)OCC(C)OCC(C)OC(=O)C=C (centres undefined)
inactive: [1] | [2] | [3] | [19] | [18] | [13] | [17]
active: [5] 11 µM | [6] 21.5 µM | [7] 28.9 µM | [8] 7.07 µM | [9] 8.55 µM | [10] 20 µM | [11] 35.5 µM | [12] 20 µM | [14] 16 µM | [15] 13.2 µM | [16] 12.1 µM

CCCCNC(=S)NCCCC
inactive: [1] | [2] | [4] | [19]

C=C(C)[C@@H]1CC=C(C)CC1
inactive: [1] | [2] | [4]

CC(C)OC(=O)c1ccccc1
inactive: [1] | [2] | [3] | [18]

Cc1ccc([N+](=O)[O-])cc1N
active: [2] 25.7 µM
not listed: [3]
inactive: all other assays above
